We go through 38 compounds from PubChem BioAssay (NCI).

About 83,000 compounds went through this panel and 20% of them were active in at least one assay; those are over-represented in the sample as a whole.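 For each line, cells grew in 96-well plates with the test compound present at a single concentration for 48 hours.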 Unmarked numbers belong to inactive results. Active and inactive are the calls of the source. How the source made its calls: active means growth percent below 10; inactive means the rest.

One experiment deals with NCI-H522 lung. As to the kind of experiment: NCI-60 one-dose screen, 48 h (100 = growth as untreated, 0 = no growth, -100 = all killed). The following applies: 10 µM unless noted.
As for `CC(=O)OC[C@@]1(C)C2CC[C@]3(C)C(CC=C4C5CC(C)(C)CC[C@]5(C(=O)Nc5ccc(C)cc5)CC[C@]43C)[C@@]2(C)C[C@@H](OC(C)=O)[C@@H]1OC(C)=O` (some centres not stated), the growth was 48.9%.

In the case of `Cc1ccc(C(=O)CSc2nc3ccc(F)cc3c(=O)n2-c2ccc(Cl)cc2)cc1`, the growth was 63.8%.

Take `COc1ccc(-c2ccnc(SCc3cc4cc(Cl)ccc4[nH]c3=O)n2)cc1`: the growth is 34.2%.

`COc1cc(-c2ccc(/C=N/NC(=O)c3[nH]c4ccc(Br)cc4c3-c3ccccc3)o2)cc(OC)c1OC`: the growth was 82.8%.

Take `CC1=C(C(=O)OC(C)C)C(c2cccc(O)c2)NC(=S)N1` (configuration not stated): the growth is 91.8%.

As for `COc1cccc(COc2ccc(NC(=O)Nc3ccc(Cl)c(C(F)(F)F)c3)cc2)c1`, the growth was 22.1%.

Turning to `COc1ccc(C(=O)Nc2n[nH]c(Nc3ccccc3)c2C#N)cc1`, the growth was 104%.

`O=C(c1ccc(OCCN2CCOCC2)cc1)C1[C@H](c2ccc(Cl)cc2)[C@@H](c2ccccc2)NC12C(=O)Nc1ccc(Cl)cc12` (some centres not stated): the growth was 16.3%.

`O=C(N=Nc1c(O)[nH]c2ccc([N+](=O)[O-])cc12)c1ccc2nc(-c3ccccc3)[nH]c2c1`: the growth is 17.8%.

For the compound `CCN(CC)C(=O)N/C(N)=N/c1nc2ccccc2s1`, the growth is 51.2%.

Consider `Nc1nnc(-c2c[nH]c3ncc(Br)cc23)c(-c2c[nH]c3ccc(F)cc23)n1`, for which the growth was 50.5%.

Turning to `O=C(COc1ccc(NC(=O)Nc2ccccc2)cc1)N=Nc1c(O)[nH]c2ccc([N+](=O)[O-])cc12`, the growth is -48% (active).

For the compound `CC(=O)Nc1ccc(-n2cnc3cc(-c4ccc(O)cc4)ccc32)cc1C(F)(F)F`, the growth is -33.8% (active).

Take `CN(C)CCn1c2ccccc2c2nc3cc4ccccc4cc3nc21`: the growth is 27.5%.

For the compound `COc1cc2oc(-c3cccc(C(=O)Nc4cccc([N+](=O)[O-])c4)c3)cc(=O)c2c(OC)c1OC`, the growth is -46% (active).

As for `Cc1cccc(NC(=O)[C@]23CCC(C)(C)CC2C2=CCC4[C@@]5(C)C[C@@H](O)[C@H](O)[C@@](C)(CO)C5CC[C@@]4(C)[C@]2(C)CC3)c1` (some centres not stated), the growth was 10.8%.

Regarding `O=C(/C=C/c1cccc(OCc2ccccc2)c1)c1nc2ccccc2[nH]1`, the growth is 72.8%.

With `COc1ccc(N2N=C(c3ccc4c(c3)OCO4)CC2c2cccc(NC(=O)CCNS(=O)(=O)c3ccc(Cl)cc3)c2)cc1` (configuration not stated), the growth was -80.7% (active).

Consider `CN(C)c1ccnc(CNCCSC2(c3ccccc3)c3ccccc3C=Cc3ccccc32)c1`, for which the growth is -73.6% (active).

Consider `CC1=C(C(=O)c2ccccc2)C(c2ccc(-n3cncn3)cc2)n2c(nc3ccccc32)N1` (configuration not stated), for which the growth was 83.2%.

Turning to `Cc1cnc(C(=O)NNc2nc3cc(F)ccc3n3c(C(=O)N4CC5CC(C4)N5)ccc23)cn1`, the growth is 57.8%.

As for `CN(C)CCCNC(=O)c1cc(NC(=O)c2cc(NC(=O)c3ccc(C#Cc4ccccc4)cc3)cn2C)cn1C`, the growth is -95.3% (active).

`N/C(=N\N=C\c1ccc([N+](=O)[O-])cc1)c1c(N)nc(=S)[nH]c1-c1ccc(Cl)cc1Cl`: the growth was 78.5%.

Take `C=C1CCC2C3(C)COC(c4cccc(F)c4)OC3CCC2(C)C1C/C=C1/C(=O)OCC1O` (configuration not stated): the growth was -76.1% (active).

A further experiment has as its system A549/ATCC NSCLC. The description is as above. The following applies: 10 µM unless noted.
Turning to `COc1cc2c(c(OC)c1OC)C(=O)CC(c1cccc(NC(=O)[C@@H](N)CC(C)C)c1)O2` (some centres not stated), the growth was 93.1%.

Take `CN1CCN(/C(=N\c2sc(-c3ccccc3)nc2-c2ccccc2)c2ccccc2)CC1`: the growth was 76.9%.

Take `Cc1ccc(-c2nnc3ccc(N/N=C/c4ccccc4)nn23)cc1`: the growth was 93.1%.

As for `COc1ccc(C(=O)/C=C/c2ccccc2Br)cc1S(N)(=O)=O`, the growth is -81.4% (active).

As for `CC1=C(C(=O)OCc2ccccc2)C(c2c(O)cc(O)cc2O)n2c(nc3ccccc32)N1` (configuration not stated), the growth is 56.7%.

In the case of `CCCCc1c(Nn2cnnn2)no[n+]1[O-]`, the growth was 66.4%.

Consider `CC(C)CSc1nc(NCCc2c[nH]c3ccccc23)c(C#N)c(-c2ccc(Cl)cc2)n1`, for which the growth is 63%.

With `CN1CCc2c(sc3ncnc(N/N=C/c4ccc(Cl)cc4Cl)c23)C1`, the growth is 31.4%.

Turning to `N#Cc1c(-c2ccc(Br)cc2)nc2n[nH]c(-c3ccc(Br)cc3)c2c1-c1ccc(F)cc1`, the growth was 99.7%.

For `CC(=O)OC[C@@]1(C)C2CC[C@]3(C)C(CC=C4C5CC(C)(C)CC[C@]5(C(=O)Nc5ccc(F)cc5)CC[C@]43C)[C@@]2(C)C[C@@H](OC(C)=O)[C@@H]1OC(C)=O` (some centres not stated), the growth is 40.6%.

Take `NS(=O)(=O)c1ccc(N=Nc2c(O)n(CC(=O)Nc3ccccc3Cl)c3ccccc23)cc1`: the growth was 18.5%.

Consider `CCCCNC(=S)Nc1ccc(OCc2nc3ccccc3[nH]2)cc1`, for which the growth was 49.7%.

For `Cc1cc2nc3c4ccccc4n(CCCN(C)C)c3nc2cc1C`, the growth was 6.71% (active).

On to `COc1cc2c(c(OC)c1OC)C(=O)CC(c1cccc(NC(=O)c3cc(NC(=O)[C@@H](N)CO)ccc3C)c1)O2` (some centres not stated), for which the growth was 102%.

For `CC(=O)OC[C@@]1(C)C2CC[C@]3(C)C(CC=C4C5CC(C)(C)CC[C@]5(C(=O)Nc5ccc(C)cc5)CC[C@]43C)[C@@]2(C)C[C@@H](OC(C)=O)[C@@H]1OC(C)=O` (some centres not stated), the growth was 41.4%.

In the case of `Cc1ccc(C(=O)CSc2nc3ccc(F)cc3c(=O)n2-c2ccc(Cl)cc2)cc1`, the growth is 60.9%.

Consider `COc1ccc(-c2ccnc(SCc3cc4cc(Cl)ccc4[nH]c3=O)n2)cc1`, for which the growth is 60.7%.

For the compound `COc1cc(-c2ccc(/C=N/NC(=O)c3[nH]c4ccc(Br)cc4c3-c3ccccc3)o2)cc(OC)c1OC`, the growth is 71.6%.

On to `CC1=C(C(=O)OC(C)C)C(c2cccc(O)c2)NC(=S)N1` (configuration not stated), for which the growth is 103%.

Turning to `COc1cccc(COc2ccc(NC(=O)Nc3ccc(Cl)c(C(F)(F)F)c3)cc2)c1`, the growth is 16%.

Regarding `COc1ccc(C(=O)Nc2n[nH]c(Nc3ccccc3)c2C#N)cc1`, the growth was 117%.

For `O=C(c1ccc(OCCN2CCOCC2)cc1)C1[C@H](c2ccc(Cl)cc2)[C@@H](c2ccccc2)NC12C(=O)Nc1ccc(Cl)cc12` (some centres not stated), the growth is 22.9%.

For the compound `O=C(N=Nc1c(O)[nH]c2ccc([N+](=O)[O-])cc12)c1ccc2nc(-c3ccccc3)[nH]c2c1`, the growth is 106%.

For `CCN(CC)C(=O)N/C(N)=N/c1nc2ccccc2s1`, the growth is 62.9%.

On to `Nc1nnc(-c2c[nH]c3ncc(Br)cc23)c(-c2c[nH]c3ccc(F)cc23)n1`, for which the growth was 40.7%.

Regarding `O=C(COc1ccc(NC(=O)Nc2ccccc2)cc1)N=Nc1c(O)[nH]c2ccc([N+](=O)[O-])cc12`, the growth was 101%.

As for `CC(=O)Nc1ccc(-n2cnc3cc(-c4ccc(O)cc4)ccc32)cc1C(F)(F)F`, the growth is 19.4%.

Regarding `CN(C)CCn1c2ccccc2c2nc3cc4ccccc4cc3nc21`, the growth was -68% (active).

Consider `COc1cc2oc(-c3cccc(C(=O)Nc4cccc([N+](=O)[O-])c4)c3)cc(=O)c2c(OC)c1OC`, for which the growth was 23%.

With `Cc1cccc(NC(=O)[C@]23CCC(C)(C)CC2C2=CCC4[C@@]5(C)C[C@@H](O)[C@H](O)[C@@](C)(CO)C5CC[C@@]4(C)[C@]2(C)CC3)c1` (some centres not stated), the growth is 21.1%.

In the case of `O=C(/C=C/c1cccc(OCc2ccccc2)c1)c1nc2ccccc2[nH]1`, the growth was 39.1%.

Turning to `COc1ccc(N2N=C(c3ccc4c(c3)OCO4)CC2c2cccc(NC(=O)CCNS(=O)(=O)c3ccc(Cl)cc3)c2)cc1` (configuration not stated), the growth was 33.4%.

`CN(C)c1ccnc(CNCCSC2(c3ccccc3)c3ccccc3C=Cc3ccccc32)c1`: the growth was 0.815% (active).

`CC1=C(C(=O)c2ccccc2)C(c2ccc(-n3cncn3)cc2)n2c(nc3ccccc32)N1` (configuration not stated): the growth was 77.1%.

Turning to `Cc1cnc(C(=O)NNc2nc3cc(F)ccc3n3c(C(=O)N4CC5CC(C4)N5)ccc23)cn1`, the growth was 25.4%.

As for `CN(C)CCCNC(=O)c1cc(NC(=O)c2cc(NC(=O)c3ccc(C#Cc4ccccc4)cc3)cn2C)cn1C`, the growth is -14.8% (active).

Take `N/C(=N\N=C\c1ccc([N+](=O)[O-])cc1)c1c(N)nc(=S)[nH]c1-c1ccc(Cl)cc1Cl`: the growth is 101%.

Turning to `C=C1CCC2C3(C)COC(c4cccc(F)c4)OC3CCC2(C)C1C/C=C1/C(=O)OCC1O` (configuration not stated), the growth is 23.3%.
